Measurements reported in PubChem BioAssay (NCATS).
Records with an inconclusive call do not appear. A number with no mark means an inactive call. Activity calls are given as the source filed them. Calls come from the whole dose curve; as a rule, active = well fitted cell-killing curve with a large enough effect; inconclusive = small, poorly fitted or top-dose-only effect; inactive = flat fitted curve, though single readings scatter.

Assay: qHTS of pediatric cancer cell lines to identify multiple opportunities for drug repurposing: Primary screen for BT-12 cells (AID 1347101); note: nearly all actives have a fitted effect of over 25% in size
Conditions: BT-12 viability, CellTiter-Glo luminescence, 48 h; series mostly up to 57.3 µM; activity change, negative = cytotoxic: at the top concentration
Description: Drug repurposing or repositioning has been offered as a strategy for drug development in oncology programs. This approach has special potential for childhood cancers and other rare or orphan diseases, where the expected return on new drug development has been a disincentive to pharmaceuticals.
In this project we exploit the poly-pharmacology of drugs to discover new indications via phenotypic screening of a panel of 19 well-characterized cell lines derived from solid tumors seen in children and adolescents. The goal is to identify approved drugs with previously unrecognized anticancer properties that has the potential to reveal new mechanisms and biological processes involved in carcinogenesis or drug resistance. We employed a titration-based paradigm (quantitative high-throughput screening or qHTS), where all compounds were tested at multiple concentrations for their effect on cell viability. Concentration-response curves (CRCs) were derived directly from the primary screen, and both potency and efficacy values were used to identify compounds with robust bioactivity profiles. We screened the NIH Chemical Genomics Center (NCGC) Pharmaceutical Collection (NPC) and Mechanism Interrogation Plate (MIPE) small molecule collections of approved and investigational compounds against these cell lines; and measured metabolically active cells after 48 hours of compound treatment as a proxy for cell viability.
Assay Submitter: Nathalia J. Martinez, National Center for Advancing Translational Sciences, National Institutes of Health, Rockville, MD, USA; email: natalia.martinez@nih.gov
[1] Shen, M et al. Quantitative high-throughput phenotypic screening of pediatric cancer cell lines identifies multiple opportunities for drug repurposing. Oncotarget 2017 Dec 19;9(4):4758-4772. PMID 29435139.
The cells were obtained from University of North Carolina (UNC), Pediatric Preclinical Testing Program (PPT), and Coriell Institute (CI).
qHTS cell viability assay:
Cells were assayed in growth media at a density of 500-1,000 cells/well. Five microliters of cells were dispensed into 1,536-well, white, solid-bottom, TC-treated plates (Greiner Bio One) using a multidrop dispenser and incubated at 37 degrees C, 5% CO2, under a humidified atmosphere for 5 hours. Twenty-three nanoliters of compounds and controls (neutral control DMSO or positive control bortezomib at final concentration of 2.3 µM) were subsequently transferred by Kalypsys pintool. For primary screens, the MIPE collection was tested at 11-point dilutions (final concentrations range from 0.78 nM to 46 µM) and the NPC collection at 8-point dilutions (final concentrations range from 0.59 nM to 46 µM). Compounds tested in follow-up screens were assayed at 11-point dilutions. Cells were incubated for 48 hours, followed by addition of 3 µL of CellTiter-Glo (Promega). After a 15 min incubation at room temperature, samples were analyzed for luminescence intensity using a ViewLux High-throughput CCD imager equipped with clear filters.
Potency is the fitted concentration of half-maximal effect.

Structure (SMILES)	activity change, negative = cytotoxic	Potency
CCOC(=O)[C@H]1O[C@H]1C(=O)N[C@@H](CC(C)C)C(=O)NCCC(C)C	7.59%	–
O[C@@H](COc1cccc2ncccc12)CN1CCN(C2c3ccccc3[C@@H]3[C@H](c4ccccc42)C3(F)F)CC1 (stereo not given in full)	–	24.3 µM (active)
CON(C)C(=O)N1N=C(c2cc(F)ccc2F)S[C@]1(CCCN)c1ccccc1	–	15.3 µM (active)
CC[C@H](C=C[C@@H](C)[C@H]1CC[C@H]2[C@@H]3CC=C4C[C@@H](O)CC[C@]4(C)[C@@H]3CC[C@]12C)C(C)C	7.27% [at 20.1 µM]	–
CCN(CC)CCCCNc1nc2cc(Cl)c(Cl)cc2nc1-c1ccc(-c2cccs2)s1	–	34.3 µM (active)
CCc1cccc(CC)c1NC(=O)N1Cc2[nH]nc(NC(=O)c3ccc(N4CCN(C)CC4)cc3)c2C1	-28.4%	–
CC(C)(C)c1nc(-c2cccc(NS(=O)(=O)c3c(F)cccc3F)c2F)c(-c2ccnc(N)n2)s1	1.19%	–
CC1(C)OC2CC3C4CC(F)C5=CC(=O)C=CC5(C)C4C(O)CC3(C)[C@]2(C(=O)CO)O1 (stereo not given in full)	10.6%	–
CN1CCC(COc2cnc(-c3cccc(Cn4nc(-c5cccc(C#N)c5)ccc4=O)c3)nc2)CC1	11.2%	–
NC[C@H]1O[C@H](O[C@@H]2[C@@H](O)[C@@H](O[C@H]3O[C@H](CO)[C@@H](O)[C@H](N)[C@@H]3O)[C@H](N)C[C@@H]2N)[C@H](O)[C@@H](O)[C@H]1O	1.14%	–
CC(C)(OCc1nn(Cc2ccccc2)c2ccccc12)C(=O)O	2.3%	–
CN[C@@H](C)[C@H]1[C@H](O)C[C@@]2(C)[C@@H]3CC[C@H]4C(C)(C)[C@@H](NC)CC[C@@]45C[C@@]35CC[C@]12C	6.47%	–
CC=C1C2C=C(C)CC1(N)c1ccc(=O)[nH]c1C2 (stereo not given)	5.32%	–
C[C@@]1(c2cc(-c3cncnc3)c(F)cc2F)CCSC(N)=N1	–	3.85 µM (active)
Cc1cc(C(C)Nc2ccccc2)c2nc(N3CCOCC3)cc(=O)n2c1 (stereo not given)	-6.07%	–
CNC(=O)c1ccc2c(C(=Nc3cccc(CN(C)C)c3)c3ccccc3)c(O)[nH]c2c1	2.09%	–
CN(CC=CC#CC(C)(C)C)Cc1cccc2ccccc12	6.93%	–
Nc1ncnc2c1c(-c1cccc(OCc3ccccc3)c1)cn2C1CC(CN2CCC2)C1 (stereo not given)	0.6%	–
Clc1ccc(C2(c3ccc(-c4cn[nH]c4)cc3)CCNCC2)cc1	-2.31%	–
O=C(O)CCNc1cc(N2CCc3ccccc3CC2)nc(-c2ccccn2)n1	-14.7%	–

Structure (SMILES)	activity change, negative = cytotoxic	Potency
CC(C)(CO)[C@@H](O)C(=O)NCCC(=O)O	-1.89%	–
CC[C@H](C)C(=O)O[C@H]1C[C@H](O)C=C2C=C[C@H](C)[C@H](CC[C@@H](O)C[C@@H](O)CC(=O)O)[C@H]21	-9.06%	–
O=C(c1ccc(C(=O)N2CCC(N3CCCC3)CC2)c(Nc2ccccc2)c1)N1CCC(N2CCCC2)CC1	18%	–
Cc1nc(C(=O)NCC(=O)O)c(O)c2ccc(Oc3ccccc3)cc12	-1.49%	–
CC(C)N(CCCNC(=O)Nc1ccc(C(C)(C)C)cc1)C[C@H]1O[C@@H](n2cc(Br)c3c(N)ncnc32)[C@H](O)[C@H]1O	–	24.3 µM (active)
C[C@H](CCC(=O)O)[C@H]1CC[C@H]2[C@H]3[C@@H](CC[C@]12C)[C@@]1(C)CC[C@@H](O)C[C@H]1C[C@@H]3O	-31.3%	–
O=C(O)C1=CO[C@@H](O[C@@H]2O[C@H](CO)[C@H](O)[C@H](O)[C@H]2O)[C@@H]2C(CO)=CC[C@H]12	-1.6%	–
CCOC(=O)N1CCN([N+]([O-])=NOc2cc(ON=[N+]([O-])N3CCN(C(=O)OCC)CC3)c([N+](=O)[O-])cc2[N+](=O)[O-])CC1	3.67%	–
CCCCCOC(=O)Nc1nc(=O)n([C@@H]2O[C@H](C)[C@@H](O)C2O)cc1F (stereo not given in full)	1.01%	–
CNC1CCC(N(Cc2cccc(-c3ccncc3)c2)C(=O)c2sc3ccccc3c2Cl)CC1 (stereo not given)	–	30.6 µM (active)
CNC(=O)c1cc(Oc2ccc(NC(=O)Nc3ccc(Cl)c(C(F)(F)F)c3)c(F)c2)ccn1	–	12.2 µM (active)
CCN1CCC(n2cc(CNc3cc(Cl)c4ncc(C#N)c(Nc5ccc(F)c(Cl)c5)c4c3)nn2)CC1	–	24.3 µM (active)
CC[C@@H]([C@H](C)O)n1ncn(-c2ccc(N3CCN(c4ccc(OCC5CO[C@@](Cn6cncn6)(c6ccc(F)cc6F)C5)cc4)CC3)cc2)c1=O (stereo not given in full)	–	21.7 µM (active)
C[C@H]1O[C@@H](n2cc(F)c(=O)[nH]c2=O)[C@H](O)[C@H]1O	–	27.3 µM (active)
O=C(O)c1nc(=O)[nH]c(=O)[nH]1	-10.7% [at 20.1 µM]	–
COc1ccc2cc1Oc1ccc(cc1)C[C@H]1c3cc(c(OC)cc3CCN1C)Oc1c(OC)c(OC)cc3c1[C@H](C2)N(C)CC3	–	7.69 µM (active)
CC(=O)O[C@]1(C(C)=O)CC[C@H]2[C@@H]3C=C(Cl)C4=CC(=O)[C@@H]5C[C@H]5[C@]4(C)[C@@H]3CC[C@@]21C	–	3.43 µM (active)
CC(C)[C@H](O)C(=O)N[C@@H](C)C(=O)N[C@@H]1C(=O)N(C)CCc2ccccc21	2%	–
C#C[C@]1(O)CC[C@H]2[C@H]3CCc4cc(OC)ccc4[C@H]3CC[C@@]21C	2.78%	–
Fc1ccc(CNc2ncnc3ccc(F)cc23)cc1	–	4.32 µM (active)
